# In PubChem BioAssay AID1159614 (National Center for Advancing Translational Sciences (NCATS), 2016):
# The whole screen tested about 45,000 compounds, of which about 65 (0.1%) were called active. What follows is part of a selection rich in actives, with near analogues and random picks from the rest. Values without a mark were called inactive. Calls come from the whole dose curve; as a rule, active = well fitted activation curve with a large enough effect; inconclusive = small, poorly fitted or top-dose-only effect; inactive = no such curve, though single readings can be large or run the other way.
# Target: Galactocerebrosidase (Homo sapiens) (UniProt P54803)
# Sequence (P54803 whole entry G286D): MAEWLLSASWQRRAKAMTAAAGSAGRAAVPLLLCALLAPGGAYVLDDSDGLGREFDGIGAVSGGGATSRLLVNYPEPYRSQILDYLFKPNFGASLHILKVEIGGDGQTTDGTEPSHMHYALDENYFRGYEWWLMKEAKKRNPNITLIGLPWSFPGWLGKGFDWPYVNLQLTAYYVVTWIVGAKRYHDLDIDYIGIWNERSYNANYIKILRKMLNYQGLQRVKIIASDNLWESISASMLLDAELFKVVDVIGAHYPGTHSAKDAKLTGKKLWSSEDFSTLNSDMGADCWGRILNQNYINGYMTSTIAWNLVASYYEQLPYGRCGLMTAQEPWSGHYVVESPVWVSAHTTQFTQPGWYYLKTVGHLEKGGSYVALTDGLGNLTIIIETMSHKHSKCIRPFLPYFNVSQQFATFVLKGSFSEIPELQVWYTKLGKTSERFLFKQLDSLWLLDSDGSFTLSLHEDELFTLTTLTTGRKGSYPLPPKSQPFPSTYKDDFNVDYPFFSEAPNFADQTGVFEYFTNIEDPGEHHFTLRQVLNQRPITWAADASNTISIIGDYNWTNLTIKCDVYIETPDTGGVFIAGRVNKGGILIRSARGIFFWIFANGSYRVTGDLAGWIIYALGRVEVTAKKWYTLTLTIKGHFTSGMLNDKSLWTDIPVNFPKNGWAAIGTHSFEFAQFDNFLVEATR
# Experiment: A Novel Cell-Based Assay to Identify Small Molecules for B -Galactocerebrosidase; note: nearly all actives have a fitted effect of over 65% in size; for activation: 0% is about no effect
# Settings: 145M-Twi-hGALC-G270D cells (Twitcher mouse brain line with human GALC G270D), HMU-beta-Gal fluorescence, 48 h; series mostly up to 57.5 µM; activation: at the top concentration
# Source text: Lysosomal storage diseases (LSDs) are caused by genetic mutations in genes encoding proteins important for normal lysosomal function. Globoid cell leukodystrophy (GLD), mostly known as Krabbe disease, is a prototype of the neurological LSDs caused by deficiency of beta-galactocerebrosidase (GALC). In brain specimens of GLD patients, psychosine levels are substantially elevated. At elevated concentrations, psychosine becomes cytotoxic to neuronal cells, particularly to oligodendrocytes (OLG), neural cells responsible for myelin formation. Therefore, the biochemical disturbances in GLD are manifested by different degrees of brain demyelination resulting in a broad spectrum of neurological manifestations. Most of the FDA-approved therapies are based on enzyme replacement therapeutic (ERT) agents, which treat non-neurological symptoms of Gaucher disease, Fabry disease, few mucopolysaccharidoses and Pompe disease. Unfortunately, in GLD, a primarily neurological LSD, ERT agents, as large molecular weight molecules unable to cross the blood-brain barrier, which makes this an inefficacious therapeutic approach. In GLD, increasing the residual GALC activity just above the critical threshold (~10% of wild type enzymatic activity), the cytotoxic levels of psychosine will be reduced, avoiding the OLGs apoptosis and the subsequent demyelination process. This will translate in disease stabilization and amelioration of GLD patient symptoms.
# A cell-based assay in 1,536-well plate format was developed to implement a quantitative high-throughput screening (qHTS) assay using GLD-disease relevant cells to identify small molecules that produce enhancements of the residual enzymatic activity levels of mutants GALC found and prevalent in GLD patients. Compounds that are active may therefore have some therapeutic application for GLD. After the treatment of live cells for a determined period, using a fluorescent GALC specific substrate, the mutant residual GALC activity is measured. This cell-based qTHS assay was used to screen part of the MLPCN library for small molecule able to increase the mutant GALC enzymatic activity. In this assay, increased fluorescent signal corresponds to enhanced levels of mutant GALC residual enzymatic activity. Activation is the desired outcome for this assay.
# NIH Chemical Genomics Center [NCGC]
# NIH Molecular Libraries Probe Centers Network [MLPCN]
# Assay Submitter (PI): Gustavo Maegawa MD,PhD, University of Florida, Gainesville, FL
# 2)#Two cell lines were established for the assay: 145M-Twi-hGALC-G270D (brain-derived Twitcher cell line stably expressing human GALC-G270D) and 145M-Twi-hGALC-WT (same 145M-Twi stably expressing human GALC wild type). The Twitcher is the murine C57B/6 model for GLD with naturally occurring homozygous nonsense GALC mutation. The 145M-Twi cell line was established at Maegawa lab (Ribbens J et al 2014).
# a.#Media: DMEM/F12 (1:1) with 10% fetal bovine-serum (FBS) with penicillin/streptomycin (PS-1X - 100 I.U./mL of penicillin+100 ug/mL of streptomycin).
# b.#The 6-Hexadecanoylamino-4-methylumbelliferyl-b-D-galactoside (HMU-B-gal) substrate was prepared as per Wiederschain et al 1992. Using 20-mL borosilicate tubes, 2.20 mg of HMU-b-Gal was added in each tube to prepare substrate-film with a final air-nitrogen stream evaporation to remove all diluent solvents.
# c.#The HMUb-Gal substrate buffer consists of 0.2 M Na2HPO4 (sodium phosphate dibasic)/ 0.1 M Citric Acid with the pH adjusted to 5.2 using HCl. Sodium Azide at 0.02% and Sodium Taurocholate (NaTC) at 1 mg/mL were added to this substrate buffer.
# d.#The HMU-b-Gal stopping buffer consist of 0.5 M NaHCO3 (sodium bicarbonate) /0.5 M Na2CO3 (sodium carbonate). […] Triton X-100 at 0.25% was added.
# 4)#Preparation of HMU-b-Gal substrate tubes
# Adding 18.6 mL of the HMUb-Gal substrate buffer to each 20-mL tube (2.20 mg of HMU-b-Gal) will reach a concentration of 0.2 mM. Vortex well the tube until the solution is fully homogenized (clear cloudy solution). […]
# Potency is the fitted concentration of half-maximal effect.
SMILES,activation [%],Potency
COc1ccc(S(=O)(=O)NCC(c2ccc(N(C)C)cc2)N2CCc3ccccc32)cc1OC (centres undefined),7.29,–
O=C(O)c1c(CNCc2cccc(F)c2)c2ccccc2n1Cc1ccccc1,-5.18,–
COC(=O)c1cc(NC(=O)CCc2c(C)nc3c4c(C)cc(C)nc4nn3c2C)cc(C(=O)OC)c1,-13.4,–
Cc1ccc(C)c(Cn2c(CCCNC(=O)C3CCCCC3)nc3ccccc32)c1,-11.7,–
CC(=O)N1c2ccccc2CC1C(=O)N1CCN(c2ccc(F)cc2)CC1 (centres undefined),-14.3,–
Nc1ncc(S(=O)(=O)Nc2ccc(OC(F)(F)F)cc2)cn1,-4.92,–
CN(Cc1ccccc1)c1ccc(-c2nc(-c3ccccc3)no2)cc1[N+](=O)[O-],-39.7,–
COc1ccc(-c2c(C)c3ccc(O)c(CN4CCCC4)c3oc2=O)cc1OC,–,39.8 µM (active)
COc1ccccc1N1CCN(c2ncnc3onc(-c4cccc(Cl)c4)c23)CC1,-9.65,–
CC(C)(C)C1CCc2c(sc(NC(=O)c3ccccc3F)c2C(=O)N2CCCCC2)C1 (centres undefined),-13.1,–
CCN(CCCNC(=O)CSc1cc(=O)n(C)c2cc(Cl)ccc12)c1cccc(C)c1,-33,–
CCOC(=O)c1ccc(-c2ccc(/C=C(\C#N)C(=O)Nc3ccc(C)cc3)o2)cc1,-11.5,–
Fc1ccccc1Oc1ncnc2c1oc1ccccc12,-10.2,–
O=C(CN1C(=O)c2cccnc2Oc2ccc(Cl)cc21)NCCc1ccccc1,2.45,–
COCCNC(=O)CCCN1C(=O)c2ccccc2Sc2ncccc21,-7.98,–
COc1ccc(CNC(=O)c2ccc(NC(=O)N3CC4CCCN4c4ccccc43)cc2)cc1 (centres undefined),-12.2,–
CCOC(=O)c1c(C)[nH]c(C)c1S(=O)(=O)NCC(=O)NCc1cccc(C)c1,-12.1,–
COc1cc(Cl)c(NC(=O)CC(C)S(=O)(=O)c2cc3c(cc2C)NC(=O)CO3)c(OC)c1 (centres undefined),-5.69,–
COc1ccc(OCCCn2c(C)nc3cc(C)c(C)cc32)cc1,-10.3,–
COC(=O)c1nc(Cl)c(Cl)nc1N,-15.2,–
Cc1ccc(S(=O)(=O)c2c(Nc3cccc(Cl)c3)sc(C(=O)c3ccc4c(c3)OCO4)c2N)cc1,-7.44,–
COc1cc(Cl)c(C)cc1Nc1nnc(-n2nc(C)cc2C)c2ccccc12,-10.6,–
CC(=O)c1ccc(NC(=O)CSc2nc(-c3ccccc3F)nc3c2c(=O)n(C)c(=O)n3C)cc1,-7.96,–
O=C(NCCc1ccccc1)C(=O)NCC(c1ccco1)S(=O)(=O)c1ccccc1 (centres undefined),-6.34,–
CCOC(=O)c1ccccc1NC(=O)c1sc2nc(-c3ccc(F)cc3)cn2c1C,-13.4,–

SMILES,activation [%],Potency
NC(=O)C1CCN(C(=O)c2cccc(NC(=O)c3nsc4ccccc34)c2)CC1,-9.51,–
CCOc1ccc(OCC)c(NC(=O)c2cc(C)nc3c2c(C)nn3-c2cccc(Cl)c2C)c1,-12.6,–
COc1cc(C(=O)NCCS(=O)(=O)N2CCN(c3ccccc3)CC2)cc(OC)c1OC,-8.87,–
CCc1ccc(NC(=O)CCCc2nnc3n(CCCOC)c(=O)c4sccc4n23)cc1,-9.86,–
CCOC(=O)Cn1c(=O)n(C2CCCCC2)c2nc(-c3cccc(OC)c3)nc(C(N)=O)c21,-10.1,–
CC(=O)Nc1ccc2nc(SCCOc3cc(C)cc(C)c3)sc2c1,-29.8,–
CC(C)(C)OC(=O)N1CCC(c2c(C(=O)Nc3ccc4c(c3)OCO4)cnn2-c2ccccc2)CC1,-3.46,–
O=C(CSc1oc(-c2ccco2)nc1S(=O)(=O)c1ccccc1)c1ccc(Cl)cc1,-25.8,–
COc1ccc(C)cc1Nc1nc2ccccc2c2nnc(C)n12,-10.1,–
COc1ccc(-c2cn3c(n2)sc2cc(C(=O)Nc4ccc(F)cc4)ccc23)cc1,0.197,–
COc1cccc(C(=O)NC(=O)Nc2ccc(-c3cc(C(F)(F)F)nn3-c3ccccc3)cc2)c1,1.48,–
COc1ccc(Cl)cc1NC(=O)C(C)Sc1nc2c(c(=O)[nH]1)CCCC2 (centres undefined),5.09,–
Cc1ccc(Cn2cc(CCC(=O)NCc3ccc(OC(C)C)cc3)c3ccccc32)cc1,-8.74,–
COc1ccc(S(=O)(=O)c2cn(C)c3cc(N4CCCCC4)c(F)cc3c2=O)cc1,-9.33,–
COc1ccc(CNC(=O)CC2Oc3ccc(C)cc3NC2=O)cc1 (centres undefined),-16.9,–
Cc1ccc(C)c(NC(=O)C2CCCN(S(=O)(=O)c3cn(C)cn3)C2)c1 (centres undefined),2.62,–
CCc1ccc(-n2nc(C)c3c(C)cc(=O)n(CC(=O)Nc4ccc(F)cc4C)c32)cc1,-3.14,–
COc1cccc(NC(=O)c2ccc3nc(CCc4ccccc4)oc3c2)c1,-18.4,–
Cc1ccccc1OCc1nc2c3cnn(-c4ccccc4F)c3ncn2n1,-6.17,–
COC(=O)/C=C(/C)N,-6.02,–
CCCCN1C(=O)c2[nH]nc(-c3ccccc3O)c2C1c1cccc(OCc2ccccc2)c1 (centres undefined),-9.56,–
COc1ccc(-c2ccc(=O)n(CC(=O)Nc3ccc(Br)cc3F)n2)cc1,-6,–
Cc1ccc(NC(=O)CSc2nc3ccccc3c3nc(CCn4cncc4C)nn23)cc1F,-12.2,–
CCOC(=O)c1ccc(NC(=O)CCn2cnnn2)cc1,-12.4,–
